According to PubChem BioAssay (NCI):
About 83,000 compounds went through this panel and 20% of them were active in at least one assay; those are over-represented in the sample as a whole.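 48-hour exposure, single concentration, 96-well plates; percent growth endpoint where 0 means no net growth. Active: below 10.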 Unmarked numbers belong to inactive results. The source made the active and inactive calls.

Experiments:
Test in all cases: NCI-60 one-dose screen, 48 h (100 = growth as untreated, 0 = no growth, -100 = all killed)
Details in all cases: 10 µM unless noted
NCI-H23 lung = test system: NCI-H23 lung
NCI-H226 lung = test system: NCI-H226 lung
NCI-H322M lung = test system: NCI-H322M lung
HOP-62 NSCLC = test system: HOP-62 NSCLC
NCI-H460 lung = test system: NCI-H460 lung
NCI-H522 lung = test system: NCI-H522 lung
A549/ATCC NSCLC = test system: A549/ATCC NSCLC
786-0 renal = test system: 786-0 renal
MALME-3M melanoma = test system: MALME-3M melanoma
MDA-MB-231 breast = test system: MDA-MB-231 breast
RXF 393 renal = test system: RXF 393 renal
SF-268 CNS = test system: SF-268 CNS
SF-295 CNS = test system: SF-295 CNS
SF-539 CNS = test system: SF-539 CNS
UACC-257 melanoma = test system: UACC-257 melanoma
M14 melanoma = test system: M14 melanoma
HCT-15 colon = test system: HCT-15 colon
COLO 205 colon = test system: COLO 205 colon
DU-145 prostate = test system: DU-145 prostate
K-562 leukemia = test system: K-562 leukemia

Compound | growth (NCI-H23 lung) | growth (NCI-H226 lung) | growth (NCI-H322M lung) | growth (HOP-62 NSCLC) | growth (NCI-H460 lung) | growth (NCI-H522 lung) | growth (A549/ATCC NSCLC) | growth (786-0 renal) | growth (MALME-3M melanoma) | growth (MDA-MB-231 breast) | growth (RXF 393 renal) | growth (SF-268 CNS) [%] | growth (SF-295 CNS) | growth (SF-539 CNS) | growth (UACC-257 melanoma) | growth (M14 melanoma) | growth (HCT-15 colon) | growth (COLO 205 colon) | growth (DU-145 prostate) [%] | growth (K-562 leukemia)
COc1ccc(-c2c3c(nn2-c2ccc(N)cc2)CCc2cnoc2-3)cc1OC | 93.4% | 95.8% | 103% | 104% | 101% | 70.4% | 85.2% | 84.9% | 106% | 88.5% | 93% | 90.8 | 85.4% | 94.5% | 112% | 97.8% | 85.6% |  |  | 
COc1ccc2c(c1)nc(N)c1c3cc(C)c(C)cc3cn21 | 80.4% | 86.8% | 94% | 84.7% | 48.4% | 19.6% | 79.4% | 91.2% | 76.5% | 84.6% | 78.1% | 75.6 | 64.3% | 95.7% | 83.7% | 57.5% | 48.7% |  |  | 
Cn1cc(-c2nc(-c3c[nH]c4ncc(F)cc34)cs2)c2cccnc21 | 92.1% | 98.8% | 107% | 108% | 96.3% | 140% | 107% | 94.4% | 101% | 68.8% | 98.3% | 116 | 107% | 113% | 119% | 86.6% | 97.1% |  |  | 
O=[N+]([O-])c1ccc2c(c1)S(=O)c1cc([N+](=O)[O-])ccc1N2 | 103% | 91.9% | 117% | 67.3% | 96.4% | 97% |  | 108% | 113% | 96.3% | 104% | 104 | 106% | 98.3% | 96.6% | 91.7% | 99% | 108% | 116 | 115%
O=C(CCc1nnc2sc(-c3ccc(Cl)cc3Cl)nn12)c1nc2ccccc2[nH]1 | -35.1% (active) | -78.4% (active) | -54.7% (active) | -56.9% (active) | -57.8% (active) | -74.7% (active) | -46.1% (active) | -94.7% (active) | -26.5% (active) | -54.2% (active) | -92.9% (active) | 15.2 | -37.4% (active) | -19% (active) | -69.9% (active) | -47.5% (active) | -31.8% (active) |  |  | 
Clc1ccc2c(Nc3ccc4oc(NCCN5CCCC5)nc4c3)ccnc2c1 | 88.7% | 101% | 90.1% | 109% | 96.4% | 98.5% | 92.9% |  | 105% | 37.3% | 81.8% | 72.5 | 106% | 47.6% | 108% | 50.7% | 49.3% | 84.4% | 71.1 | 20.8%
O=c1[nH]c(Cl)nc2c1cnn2-c1ccccc1 | 81.3% | 92.5% | 112% | 91.3% | 95.3% | 97.1% | 113% |  | 104% | 92.3% | 111% | 93 | 85.2% | 77.2% | 106% |  | 94.7% | 107% | 104 | 43%
N#CCCCCCn1c2ccccc2c2c3c(c4c5ccccc5[nH]c4c21)C(=O)N(O)C3=O | -5.54% (active) | 43.3% | 19.9% | 18.4% | -7.73% (active) | -53.9% (active) | 25% |  | -34.6% (active) | 16.1% | -30.7% (active) | 11.3 | -17.2% (active) | -95.4% (active) | 20.5% | 11.9% | 15.9% | 26.7% | 18.5 | 6.27% (active)
c1ccc(N2CCN(c3nncc4ccccc34)CC2)nc1 | 105% | 98.1% | 114% | 102% | 108% | 99.4% |  | 104% | 109% | 108% | 108% | 103 | 107% | 113% | 99% | 102% | 108% | 106% | 99 | 106%
O=C(CCc1nnc2sc(Cc3ccccc3Cl)nn12)c1nc2ccccc2[nH]1 | 90.4% | 89.3% | 85.2% | 92.1% | 99.5% | 96.6% | 100% | 85.8% | 112% | 76.5% | 90.9% | 84.9 | 103% | 107% | 102% | 99.2% | 92.3% |  |  | 
CCN(CC)c1ccc(CN(CC(=O)c2ccc(Cl)c(Cl)c2)Cc2ccccc2)cc1 | 97.6% | 90.9% | 110% | 96.9% | 101% | 106% | 107% |  | 108% | 99.9% | 89.9% | 102 | 107% | 108% | 112% | 103% | 99.8% | 104% | 104 | 103%
CC(=O)Oc1c(C)c(OC(C)=O)c2c(c1C(C)=O)OC1CC(=O)C(C(C)=O)=C(O)C21C (centres undefined) | 90.9% | 104% | 105% | 89.2% | 94.9% | 91.1% |  | 94.8% | 96.9% | 106% | 132% | 122 | 92% | 98.6% | 115% | 96% | 94.8% | 118% | 112 | 73.3%
CC[N+](C)(CC)CCCC(C)Nc1ccnc2cc(Cl)ccc12 (centres undefined) | 102% | 96.3% | 96.5% | 113% | 102% | 108% | 107% |  | 104% | 114% | 125% | 91.4 | 108% | 105% | 107% | 109% | 110% | 107% | 97.7 | 
COc1ccc2c(c1)nc(N)c1c3ccccc3cn21 | 79.1% | 95.3% | 88.1% | 85.6% | 72.4% | 58.1% | 75.9% | 92.7% | 65.2% | 85.5% | 77.1% | 81 | 79.5% | 94.3% | 85.9% | 63.1% | 56.4% |  |  | 
CCCCc1nc(Cl)c(CO)n1Cc1ccc(-c2ccccc2-c2nn[nH]n2)cc1 | 106% | 99.3% | 97.1% | 97.7% | 108% | 92.8% |  | 106% | 101% | 99.1% | 105% | 115 | 99.9% | 100% | 104% | 101% | 106% | 96.6% | 110 | 105%
COc1ccc(CCN2CCCN3C2=Nc2ccccc2S3(=O)=O)cc1 | 28.8% | 61.7% | 59.6% | 52.5% | 13.4% | 17.3% | 31.7% |  | 68.8% | 49.1% | -0.424% (active) | 63.1 | 14% | -28.2% (active) | 75.7% | 31.1% | 25.4% | 1.13% (active) | 23 | 15.6%
CCCC[N+](CCCC)=c1ccc2nc3c(C)cc(N(CC)CC)cc3sc-2c1 | -36.2% (active) | 18.4% | 27.6% | -23.4% (active) | 2.83% (active) | -17.1% (active) | 16.7% |  | -78.6% (active) | -29.4% (active) | -25.8% (active) | 10.4 | -24.4% (active) | -62.5% (active) | -41% (active) | 7.11% (active) | -33.5% (active) | -41.1% (active) | 13.7 | -49.1% (active)
